Bioassay records as filed in PubChem.
Shown are actives, neighbours in structure and some others; about 4.1% of the full set was active somewhere.
ssDAF-12 act: S. stercoralis DAF-12 activation, primary screen; HEK293 ssDAF-12/GRIP1 lit1-tk-luc reporter, luminescence; % of 3 µM dafachronic acid response; 370,000 tested, 1% active; activation, % at 6.8 µM;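 active means activation above the mean over all tested compounds plus 3 SD, cut at about 0.9% in these data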;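 further: 0% = DMSO-only wells and 100% = 3 µM delta7-dafachronic acid wells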
hcDAF12 agonist: activates DAF-12 receptor from parasite H. contortus; HEK293 hcDAF-12 lit1-tk-luc reporter, luminescence; 0% DMSO, 100% Δ7-dafachronic acid; activation, % at 6.8 µM; 370,000 tested, 1.4% active;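 active means activation above the mean of all tested compounds plus 3 SD, cut at about 5.5% in these data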;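 further: 100% = response to 3 µM Δ7-dafachronic acid high control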
DAX1 inh-1: inhibits human nuclear receptor DAX1 | HEK293 Gal4-DAX1 luciferase reporter, luminescence | inhibition, % at 6.75 µM | 340,000 tested, 0.99% active | AID 504766;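 active means inhibition above the mean over all tested compounds plus 3 SD, cut at about 4.2% in these data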;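 further: 0% = DAX1-transfected cells with DMSO and 100% = empty-vector control cells with DMSO; inhibition shows as a rise in luminescence from relieved DAX1 repression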
Target sequence (P51843 207-470 limits assumed): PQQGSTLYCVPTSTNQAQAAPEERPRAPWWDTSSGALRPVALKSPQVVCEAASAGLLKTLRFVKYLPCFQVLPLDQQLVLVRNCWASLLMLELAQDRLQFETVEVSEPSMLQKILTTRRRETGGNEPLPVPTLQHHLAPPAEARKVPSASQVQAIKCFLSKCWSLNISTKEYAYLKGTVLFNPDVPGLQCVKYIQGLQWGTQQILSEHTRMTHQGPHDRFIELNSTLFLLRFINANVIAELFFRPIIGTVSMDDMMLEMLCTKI
hgDAF-12 ag: agonists of H. glycines DAF-12 nuclear receptor | 370,000 tested, 1.8% active | HEK293 GAL4-hgDAF12 UAS-luciferase reporter, agonist luminescence; normalized to butyrate control | activation, % at 6.8 µM;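 active means activation above a cutoff set at the mean of all screened compounds plus 3 SD, cut at about 10% in these data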;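 further: 0% = DMSO wells and 100% = sodium butyrate wells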
DAX1 inh-2: blocks DAX1 repression of SF-1 activated StAR promoter; HEK293T StAR-luciferase reporter, SF-1/DAX-1 repression relief; inhibition, % at 6.8 µM; 370,000 tested, 1.1% active; AID 652010;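 active means inhibition above the mean over all tested compounds plus 3 SD, cut at about 3.6% in these data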;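 further: 0% = DAX-1 cells with DMSO and 100% = cells lacking DAX-1 with DMSO; higher inhibition means more luminescence from relief of DAX-1 repression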
hgDAF12 conf: hgDAF-12 agonism, confirmation assay | shares compounds with hgDAF-12 ag | HEK293 GAL4-hgDAF12 luciferase reporter, agonist mode; percent of butyrate response | activation, % at 6.8 µM | 3,300 tested, 80% active | AID 743050;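 active means mean activation over triplicate wells above the hit cutoff derived from the earlier primary screen, cut at about 11% in these data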;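 further: 0% = DMSO low control and 100% = 2 mM sodium butyrate high control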
LXR ag 2: activates human LXR-beta, counter-screen for DAF-12 agonists. shares compounds with hgDAF-12 ag. activation, % at 6.8 µM. 3,300 tested, under 10 active. HEK293 Gal4-LXR luciferase reporter, 24 h;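 active means mean activation of the triplicate above a set limit carried over from the primary screen, none filed active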
Starred values were filed as active, the others as inactive; · = no result shown.

SMILES	ssDAF-12 act	hcDAF12 agonist	DAX1 inh-1	hgDAF-12 ag	DAX1 inh-2	hgDAF12 conf	LXR ag 2
O=C(/C=C/c1ccnc2ccccc12)c1cccs1	-0.1	4.0	0.6	13.9*	2.5	14.6*	0.8
CCN(CC)C(=O)CC[C@H]1CC[C@]2(CCCN(Cc3nccs3)C2)O1	-1.1	-2.9	·	-1.2	0.0	·	·
COc1ccc(/C=N/N(C(C)=O)c2nc(-c3ccc(C)cc3)cs2)cc1	-1.3	-1.1	2.1	0.4	-0.3	·	·
CCn1c2c(n(C(C)=O)c1=O)C[C@@H](c1ccccc1)[C@@H](C)[C@@H](C(=O)N1CCCC1)C2	-1.4	-0.3	·	-0.9	0.7	·	·
CC(C)CCNC(=S)Nc1ccc(F)cc1	-1.4	-1.2	-0.8	0.7	-0.9	·	·
COC(=O)c1cc2c(c3c4cc(C)ccc4n(S(=O)(=O)c4ccccc4)c13)C(=O)N(Cc1ccc(C(F)(F)F)cc1)C2	-1.0	0.0	·	0.5	0.4	·	·
COc1cccc(C(=O)NC(=S)Nc2ccc(N(C)C)cc2)c1	-0.6	-0.3	0.4	18.3*	0.6	12.4*	0.4
COc1cccc(NC(=O)Nc2nc3ncccn3c2-c2ccc(C)cc2)c1	-0.1	-0.1	·	13.8*	0.1	5.5	0.2
Cc1ccnc(NC(=O)CCC(=O)N(CC(=O)NCCc2ccccc2)c2ccccc2F)c1	-1.5	-2.3	-0.6	1.7	-0.4	·	·
O=C(CC(NC(=O)OCc1ccccc1)c1nn[nH]n1)OCc1ccccc1 (stereo not drawn)	0.7	3.4	1.7	13.4*	1.8	10.6*	0.5
COC(=O)[C@]12C[C@H](CC(=O)NCC3CCCCC3)C(=O)N(Cc3ccco3)C1=C[C@H](C1CCCC1)O[C@@H]2C	-0.1	-0.8	·	-2.2	-0.9	·	·
Cc1c(NC(=O)c2ccc(C(C)(C)C)cc2)cccc1[N+](=O)[O-]	-0.7	-0.1	1.5	13.5*	1.0	7.0	0.2
CCCCCCCCN1C(=O)[C@@H](CC(=O)N2CCOCC2)C[C@@]2(C(=O)OC)C1=C[C@H](C1CCCC1)O[C@@H]2C	-1.1	-1.4	·	0.0	1.2	·	·
CCCC(=O)N/C(N)=N/c1nc2ccccc2o1	-0.2	5.3	2.1	10.2	1.2	·	·
COC(=O)c1cnc(SCC(=O)c2ccccc2)n1C	-0.1	6.1*	3.7	15.3*	1.6	14.0*	0.6
CC(=O)Nc1cccc(-c2nc3ccc(NC(C)=O)cc3s2)c1	0.8	3.7	1.1	18.9*	1.4	12.4*	0.6
COc1cccc(N2CCN(C(=O)COc3cc(=O)n(C)c4ccccc34)CC2)c1	-0.9	0.0	·	-2.8	-0.5	·	·
O=C(NCc1ccco1)c1cc(-c2ccccc2)on1	-0.3	2.1	3.2	23.3*	2.6	22.4*	0.4
COc1ccc(-c2noc(C3CCCN(C(=O)c4ccc(C)cc4)C3)n2)cc1 (stereo not drawn)	-1.7	-2.2	0.4	0.4	0.3	·	·
COC(=O)[C@]12C=CCN1[C@H](c1ccccc1)c1c(c3ccccc3n1S(=O)(=O)c1ccc(C)cc1)C2	-0.4	3.5	·	4.7	-0.3	·	·
Cc1ccc(-n2ncc3ccccc3c2=O)cc1Cl	0.6	5.2	4.7*	18.6*	2.5	15.1*	0.6
Cc1ccc(-c2nc3ccccc3s2)cc1NC(=S)NC(=O)c1cccc2ccccc12	0.4	6.0*	4.4*	16.6*	3.1	12.1*	0.9
COC(=O)[C@]1(C#N)CC(=O)N(C)[C@@H]1c1ccccc1	-0.6	1.8	·	4.7	1.4	·	·
Cc1ccc(C(=O)O/N=C(\N)c2ccccn2)cc1	-1.9	-2.2	-2.8	-8.5	-0.6	·	·
CC(=O)Nc1c(O)nc(SCC(=O)Nc2ccc(C(C)=O)cc2)[nH]c1=O	-0.7	2.8	0.9	14.4*	-0.4	11.7*	0.2
SMILES	ssDAF-12 act	hcDAF12 agonist	DAX1 inh-1	hgDAF-12 ag	DAX1 inh-2	hgDAF12 conf	LXR ag 2
CCc1ccc(-c2cc(C(=O)N/N=C/c3c[nH]c4ccccc34)[nH]n2)cc1	0.7	3.0	0.1	17.7*	-3.3	1.4	0.2
CN(C)CCCNc1nc2cc(-c3ccsc3)sc2c(=O)n1C	-1.2	-1.9	·	1.1	2.3	·	·
C=CC(=O)NC1CCCCN(CC)C1=O (stereo not drawn)	-1.4	-1.7	·	-2.0	0.1	·	·
COc1cccc(NC(=O)Nc2c(-c3ccc(C(F)(F)F)cc3)nc3ncccn23)c1	-1.2	-0.6	·	6.3	0.7	·	·
C[C@H]1[C@@H](NCc2ccccc2)CC[C@@]23CCCN2C(=O)CCC[C@@H]13	-1.2	-1.1	·	-0.6	·	·	·
COc1ccc(OCc2cc(C(=O)NC(C)Cc3ccccn3)no2)c(Cl)c1 (stereo not drawn)	0.4	-0.1	-0.3	4.3	-2.3	·	·
Cc1ccc(NC(=O)c2cncc(Br)c2)c(O)c1	0.3	6.2*	2.3	15.6*	2.6	16.8*	0.3
COc1ccc(/C=C/C(=O)Nc2ccccc2)cc1OC	-0.5	1.9	0.2	17.3*	3.5	9.6	0.2
c1c2c(cc3sc(N4CCOCC4)nc13)OCO2	0.1	6.0*	1.8	15.6*	2.6	13.4*	0.7
Nn1c(SCC(=O)Nc2nccs2)nnc1-c1cc(-c2ccc(Cl)cc2)n[nH]1	0.1	-0.4	·	4.0	-0.3	·	·
Nc1ccccc1NC(=O)c1ccccc1	-1.0	2.1	7.4*	27.0*	4.3*	50.9*	0.2
Cc1ccc(NC(=O)c2ccccc2)cc1	0.5	2.7	1.9	13.7*	1.6	16.6*	0.8
CN(C)S(=O)(=O)c1ccc2nc(NC(=O)c3cccs3)sc2c1	0.6	5.6*	3.5	15.1*	3.8*	18.7*	0.8
Clc1ccccc1N1CCN(C2=Nc3ccccc3Sc3ccccc32)CC1	-1.7	-4.2	·	-6.9	-1.7	·	·
COc1cc(C(=O)NCCC2=CCCCC2)cc(OC)c1OC	-2.0	-2.0	0.6	-1.6	0.1	·	·
CCn1c2ccccc2c2cc(NC(=O)COC(=O)c3ccc(F)cc3Cl)ccc21	-1.1	-1.7	·	2.5	0.9	·	·
C/C(=N/NC(=O)c1ccco1)c1ccc(NC(=O)c2ccc(F)cc2)cc1	-0.7	2.5	2.3	13.3*	3.1	10.0	0.4
Cc1ccc(C(=O)Nc2nnc(-c3ccco3)o2)cc1C	1.1*	2.8	0.2	14.4*	0.1	6.0	0.1
CCc1nnc(NC(=O)CCN2C(=O)C3CCCCC3C2=O)s1 (stereo not drawn)	-0.3	0.7	-0.4	-0.4	1.0	·	·
CC[C@H](NC(=O)[C@@H](Cc1ccccc1)NC(=O)[C@H]1O[C@@H](n2cnc3c(=O)[nH]c(N)nc32)[C@H](O)[C@@H]1O)c1ccccc1	-0.7	-2.7	·	1.3	0.7	·	·
COCCNC(=O)CN(C(=O)Cn1nnc2ccccc21)c1ccc(C)c(F)c1	-0.8	0.8	1.7	1.0	0.1	·	·
